From PubChem
ERG Ets-DNA blk = ERG Ets/DNA interaction inhibition | P11308 | fluorescence polarization, His-ERG Ets domain / labelled DNA | Potency, µM (series often up to 76.9 µM), hits mostly inhibitors | 370,000 compounds, 0.028% hits | AID 624246; active means well fitted inhibition curve with a large enough effect in the polarisation, with a control signal flat; the % refers to the polarisation;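 further: polarization taken with two DNA probes labelled with fluorescein and Texas red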
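His-tagged ERG Ets domain (1 uM in the protein solution; 300mM KCl, 50mM Tris-HCl, 1mM EDTA, 1mM DTT, pH 7.5) received compound, then a probe mix of 5 nM fluorescein-DNA and 100nM Texas-615-DNA. Fluorescence polarization was read for both dyes.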
D3 ag = D3 dopamine receptor (human) agonism | D3R DiscoveRx beta-arrestin cells, luminescence, 90 min | max activation, % | 410,000 compounds, 0.58% hits | AID 652048; in the data active means max activation above about 30%
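Cells at 1500/well, incubated overnight, then treated with pinned compounds (dopamine as control) for 90 min at 37 degrees C. DiscoveRx reagent added for 30 - 60 minutes at room temperature; luminescence read.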
DRD3 antagonist = D3 dopamine receptor (human) antagonism; P35462; D3R cells, DiscoveRx beta-arrestin luminescence, antagonist mode; hits give low values; max response, negative = inhibition, %; 360,000 compounds, 2.5% hits; AID 652054; in the data active means max response below about -50%
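Cells expressing the human receptor were seeded at 1500 cells/well, incubated overnight at 37 degrees C in 5% CO2, then exposed to library compounds with dopamine controls for 90 minutes at 37 degrees C before luminescent detection.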
D1 antagonist = human D1 dopamine receptor antagonism; P21728; HEK293 TREx D1 cells, calcium flux, dopamine EC80; hits give low values; activity change, negative = inhibition, % at 10 µM; 360,000 compounds, 3.2% hits; in the data active means activity change below about -30%
Target sequence (P21728 whole entry, looked up): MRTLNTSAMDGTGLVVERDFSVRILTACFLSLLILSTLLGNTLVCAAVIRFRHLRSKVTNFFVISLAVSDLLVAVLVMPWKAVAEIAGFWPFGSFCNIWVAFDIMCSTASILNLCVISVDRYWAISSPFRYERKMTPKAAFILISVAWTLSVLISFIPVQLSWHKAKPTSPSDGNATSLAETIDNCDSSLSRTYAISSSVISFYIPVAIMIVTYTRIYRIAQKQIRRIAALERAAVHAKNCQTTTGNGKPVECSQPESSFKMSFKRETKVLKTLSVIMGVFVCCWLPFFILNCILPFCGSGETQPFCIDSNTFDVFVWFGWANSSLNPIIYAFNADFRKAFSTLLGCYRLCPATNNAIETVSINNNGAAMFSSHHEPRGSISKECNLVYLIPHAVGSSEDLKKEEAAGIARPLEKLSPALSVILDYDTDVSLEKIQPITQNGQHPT
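Compound effects on dopamine-evoked calcium signalling were measured in tetracycline-induced HEK293 Trex D1 cells. Dopamine at EC80 followed a 180 s compound pre-read, and fluorescence was tracked kinetically for 180 s more.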
D1 ag = human D1 receptor agonism | AID 504660 | activation, % at 2 µM | HEK293 T-REx D1 cells, calcium flux, agonist mode | 360,000 compounds, 1% hits; in the data active means activation above about 30%
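Agonism was scored from calcium flux recorded over 180 s (1 read/s) after pintool compound addition, following a 10-cycle baseline. Cells were inducible force-coupled HEK293 TREx D1, plated overnight at 30 C and loaded with no-wash calcium dye.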
D1 potentiator = potentiators of human D1 dopamine receptor; P21728; HEK293 TREx D1 cells, calcium flux, dopamine EC20 potentiation; potentiation, % at 10 µM; 360,000 compounds, 0.036% hits; in the data active means potentiation above about 30%
Each line names hits and unclear results; the compound was inactive in the other large screens. Rows were chosen to be rich in hits. Some 6.1% of all compounds tested hit in one or more screens of this group.

Cc1ccccc1OCCC(=O)OCC(=O)Nc1ccc2[nH]c(=O)[nH]c2c1	none
Cc1nn(-c2ccccc2)c2c1N(CC(=O)N1CCN(c3ccccc3F)CC1)C(=O)CS2	none (no result: DRD3 antagonist)
COc1cccc(NC(=O)COc2ccc(C(=S)N3CCN(C)CC3)cc2OC)c1	D1 antagonist -30.6
COC(=O)c1[nH]c2cccc(OC)c2c1NC(=O)CCN1CCN(c2ccccc2F)CC1	D1 antagonist -57 (no result: ERG Ets-DNA blk, D3 ag, DRD3 antagonist)
COC(=O)/C=C/c1cnc[nH]1	DRD3 antagonist inconclusive, D1 antagonist -31
Cc1cc(C)nc(NC(=NCCc2c[nH]c3ccccc23)NC(=O)C(C)(C)C)n1	D1 antagonist -55
O=S(=O)(c1ccc(OC(F)(F)F)cc1)N1CCCC(c2ccccc2)C1 (stereo unspecified)	D1 antagonist -34
O=C(COC(=O)c1ccc([N+](=O)[O-])cc1)NC12CC3CC(CC(C3)C1)C2	none (no result: D1 antagonist, D1 ag, D1 potentiator)
CCOC(=O)c1c(NC(=O)C2=C(C)NC(=S)NC2c2ccccc2C(F)(F)F)sc(C)c1C (stereo unspecified)	ERG Ets-DNA blk 35µM
COc1ccc(S(=O)(=O)Oc2ccc3cccc(N)c3c2)cc1	none (no result: D1 antagonist, D1 ag, D1 potentiator)
CCOC(=O)c1sc(NC(=O)/C=C/c2cnn(C)c2C)c(C(=O)OC(C)C)c1C	D3 ag 34.5
Cc1ccccc1Nc1nc(N)nc(COC(=O)c2ccc(O)cc2)n1	D1 antagonist -42.7
COC(=O)CSC1=C(C#N)C(c2cccc(F)c2)CC(=O)N1 (stereo unspecified)	none
OCCCc1nc2n(n1)C(c1cccs1)C=C(c1ccc(Br)cc1)N2 (stereo unspecified)	D1 ag 40 (no result: ERG Ets-DNA blk, D3 ag, DRD3 antagonist)
ClC1(Cl)CC1CSc1nc2ccccc2[nH]1 (stereo unspecified)	D1 antagonist -34.3
Cc1csc(N/N=C/c2ccc(O)c([N+](=O)[O-])c2)n1	DRD3 antagonist -54
O=C(CCCN1C(=O)C(c2ccccc2)Oc2cccnc21)Nc1cccc(F)c1 (stereo unspecified)	D1 antagonist -44.1
O=C(NCc1ccc(F)cc1)C(c1ccco1)N(C(=O)c1csnn1)c1ccccc1 (stereo unspecified)	D3 ag 49 (no result: D1 potentiator)
COc1ccc(C(=O)NC(=S)Nc2ccc(S(N)(=O)=O)cc2)cc1	none
CC(C)c1ccc(N(CC(=O)NCCSCc2ccco2)S(C)(=O)=O)cc1	D1 antagonist -61
Cn1c(SCC(=O)NNC(=O)Cc2ccccc2)nc2ccccc2c1=O	none
Cc1ccc(CN2C(=O)C(=O)c3cc(Br)cc(C)c32)cc1	D1 antagonist -49.0 (no result: DRD3 antagonist)
Cc1oc2cc3oc(=O)c(CC(=O)NCc4ccccc4)c(C)c3cc2c1C	none (no result: DRD3 antagonist)
COc1ccc(OC)c(S(=O)(=O)N2CCCC(C)C2)c1 (stereo unspecified)	none
Cc1cccc2nc(CSc3nc4ccc([N+](=O)[O-])cc4[nH]3)cn12	D1 antagonist -37
COc1ccc(-c2csc(C(O)c3ccc(OC)cc3)n2)cc1 (stereo unspecified)	none (no result: ERG Ets-DNA blk, D1 antagonist, D1 ag, D1 potentiator)
COc1cccc(NC(=O)Nc2ccc(C)c(Cl)c2)c1	none
COC(=O)Sc1nc(N2CCOCC2)c2c(c1C#N)CC(C)(C)OC2	DRD3 antagonist -57
Cn1nnnc1SCCCNCc1ccccc1OCc1ccc(Cl)cc1	D1 antagonist -38.8, D1 ag 75.1 (no result: DRD3 antagonist)
CN1CCC(N(C)S(=O)(=O)c2ccc(NC(=O)c3ccc(S(=O)(=O)N(C)C)cc3)cc2)CC1	none (no result: D1 antagonist, D1 ag, D1 potentiator)
CCOC(=O)c1sc(N/N=C/c2ccc(N(C)C)cc2)nc1C	D1 antagonist -47
Cc1cccc(/C=N/NC(=O)c2cccc([N+](=O)[O-])c2)n1	DRD3 antagonist -50.3
Cc1cc2ccccc2c(=O)n1CC(=O)N1CCN(c2cccc(Cl)c2)CC1	none
CC(C)(C)c1ccc(S(=O)(=O)CC(O)CSc2nc3c(cc2C#N)CCCC3)cc1 (stereo unspecified)	none
CCCCCCN(C(=O)CCCCCN1C(=O)NC(c2ccc(-c3ccccc3)cc2)C(C(=O)OCc2ccccc2)=C1C)C(C(=O)NCCCC)c1ccccn1 (stereo unspecified)	none (no result: ERG Ets-DNA blk, D3 ag, DRD3 antagonist)
Cc1cc(C)n(CC(C)NC(=O)c2cc(COc3ccc(F)c(F)c3)on2)n1 (stereo unspecified)	none
CCCc1nc2ccccc2c(C(=O)O)c1CC	none
COc1ccc(/C=C2/Sc3ccc(C(=O)NCCN4CCCCCC4)cc3NC2=O)cc1	none
COc1ccccc1OCC(=O)NNC(=O)c1cnccn1	none
CC(C)c1cnc2c(c1SCc1cccc(C(F)(F)F)c1)c(=O)n(C)c(=O)n2C	none (no result: DRD3 antagonist)
Cc1cc(OC(=O)c2ccccc2Cl)cc(=O)n1C	D3 ag 35.4
CCc1ccc(CN2CCC(CO)(CC3CCCCO3)CC2)o1 (stereo unspecified)	DRD3 antagonist inconclusive, D1 antagonist -38
COc1ccccc1Nc1ncnc2c1nc1n2CCCC1	none (no result: DRD3 antagonist)
CN(C(=O)c1ccccc1C(=O)OCC(=O)NCc1ccccc1)C1CCCCC1	D1 antagonist -35
CC(C)(C)c1ccc(C2CC2C(=O)N/N=C\c2ccc[nH]2)cc1 (stereo unspecified)	none
CCn1c(COc2ccccc2C)nnc1SCc1nc2ccccc2c(=O)[nH]1	D1 antagonist -30.0 (no result: ERG Ets-DNA blk, D3 ag, DRD3 antagonist)
CCN(C(=O)CSc1nnc(C)c(=O)[nH]1)c1cccc2ccccc12	none (no result: D1 antagonist, D1 ag, D1 potentiator)
CN1C(=O)CC(N2CCN(CC(N)=O)CC2)C1=O (stereo unspecified)	none
S=C(NCc1ccc(Cl)cc1)Nc1ccccc1	none
O=C(Nc1ccc(Oc2ccc(C(F)(F)F)cn2)c(Cl)c1)C1CC1	D1 antagonist -32.1
COC(=O)C(NC(=O)CCc1c(C)nc2ncnn2c1C)C(C)C (stereo unspecified)	none
O=[N+]([O-])c1ccccc1OCCCNCc1ccccc1	DRD3 antagonist -63
COC(=O)c1ccc2[nH]c([C@H](C)O)c([C@H](C)O)c2c1	none
O=S(=O)(c1ccc(Br)s1)N1CCN(c2ccccn2)CC1	DRD3 antagonist inconclusive
CC(C)C[C@@]12C(=O)N(c3cccc(Br)c3)C(=O)N1[C@H](c1ccc(F)cc1)[C@@H]1C(=O)N(C3CCCCC3)C(=O)[C@@H]12	D3 ag 51
CCOC(=O)N1CCN(S(=O)(=O)c2ccc(C(=O)Nc3nc4ccccc4s3)cc2)CC1	none (no result: ERG Ets-DNA blk)
COc1ccc(OC)c(NC(=O)CNC(=O)Cn2c(C)cc3ccccc3c2=O)c1	none
CC(C)(C)C(=O)NC(n1cnc2c(N3CCOCC3)ncnc21)C(Cl)(Cl)Cl (stereo unspecified)	D1 antagonist -34.3
